High-throughput results (PubChem BioAssay)
In the library only some 9.3% were active in any assay of this set; here they are far more common.
mHtt clearance: mutant huntingtin protein clearance. HeLa Exon1htt(103Q)mCFP, aggregate imaging; zero = plate's median compound well. inhibition, % at 1.5 µM. 0.42% of 47,000 active. AID 853;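 active = inhibition of aggregate fluorescence above about 70%, also judged a hit by eye on the cell image, limit read from the data, passing the limit was not always enough; inconclusive = no rule stated for this call; inactive = not judged a hit on image review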;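 note: cells exposed to compound for three days before fixation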
M1 antag: antagonists of rat M1 muscarinic receptor; P08482; CHO-M1 cells, Fluo-4 calcium, ACh EC80 antagonist mode; hits give low values; B-score at 10 µM; 3.4% of 64,000 active; AID 628;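 active = calcium fluorescence response, raw or row-and-column corrected B-score, differing from the plate sample mean either way at a set confidence level, mostly lower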
Target sequence (P08482 whole entry, looked up): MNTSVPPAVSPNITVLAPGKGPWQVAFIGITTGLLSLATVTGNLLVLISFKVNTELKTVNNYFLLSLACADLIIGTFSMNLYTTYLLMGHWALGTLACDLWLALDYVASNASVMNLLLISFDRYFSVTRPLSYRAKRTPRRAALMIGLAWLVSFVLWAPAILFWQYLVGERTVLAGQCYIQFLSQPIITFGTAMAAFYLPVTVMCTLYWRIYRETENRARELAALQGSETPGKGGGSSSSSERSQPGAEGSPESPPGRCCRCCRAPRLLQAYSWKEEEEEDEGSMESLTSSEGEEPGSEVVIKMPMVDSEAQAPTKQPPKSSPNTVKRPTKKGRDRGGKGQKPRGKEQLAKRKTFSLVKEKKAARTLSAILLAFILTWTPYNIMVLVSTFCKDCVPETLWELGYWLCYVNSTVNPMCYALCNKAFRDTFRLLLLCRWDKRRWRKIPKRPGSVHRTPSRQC
M1 ag: activates the M1 muscarinic receptor. B-score at 10 µM. CHO-M1 cells, Fluo-4 calcium fluorescence, agonist mode; hits give high values. AID 626. 3% of 64,000 active;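 active = fluorescence rise, raw or as B-score row- and column-corrected plate score, outside the 99.7% band of its plate's samples, either direction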
A340 absorber: compounds absorbing at 340 nm; compound absorbance at 340 nm, fold over control; fold change at 10 µM; 65,000 tested, under 10 active; AID 708;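 active = at 10 µM dose, initial 340 nm absorbance at least 2 fold that of control wells; inactive = change under 2 fold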;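 note: initial absorbance extrapolated from kinetic A340 decline of NADH oxidation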
NADH enzymes: blocks coupling enzymes of NAD/NADH assays; coupled PK/LDH NADH assays, four targets; 0.02% of 65,000 active; IC50, µM (highest dose often 10 µM), for inactives: at the top dose inhibition; AID 774;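 active = single-dose screening hits from any of four coupled enzyme assays that gave an IC50 when retested across doses; inconclusive = no clear call, values can overlap the other calls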;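 note: the DPM-DC format reads NADH fluorescence rather than 340 nm absorbance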
Autofluor 339: intrinsic fluorescence of library compounds, ex339/em460 – biochemical, MLSMR library, data from DPM-DC assay, artefact control, profiling panel; compound autofluorescence, ex339/em460 nm, NADH buffer; hits give high values; 1 = no-compound wells, NADH background; fluorescence fold increase at 10 µM; 5.5% of 65,000 active; AID 709;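 active = at 10 µM, mean starting fluorescence two-fold or more over control wells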;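 note: signal is the first read of a kinetic run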
M1 agonist conf: rat M1 muscarinic agonism, confirmation; shares compounds with M1 ag; CHO-M1 cells, Fluo-4 calcium fluorescence, agonist mode; actives lie on both sides; fluorescence change (max-min) at 10 µM; 19% of 1,700 active;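 active = fluorescence change differs from the solvent-only DMSO control mean at a set confidence level in both duplicate runs; inconclusive = differs from solvent-only control mean in just one of two runs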;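 note: an EC20 dose of acetylcholine follows compound addition during the same imaging run; raw fluorescence intensity difference in instrument units with no normalization to controls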
M4 agonist ctr: rat M4 muscarinic agonism, M1 counter-screen | shares compounds with M1 ag | CHO M4/Gqi5 cells, Fluo-4 calcium fluorescence, agonist mode; actives lie on both sides | fluorescence change (max-min) at 10 µM | 9% of 1,700 active | AID 1741;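 active = fluorescence change differing from the plate's solvent-only control wells at 99.7% confidence in both duplicates, whether higher or lower; inconclusive = differs from solvent controls in only one of two duplicates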
M1 antag conf: confirmation of rat M1 muscarinic receptor antagonists. shares compounds with M1 antag. CHO-M1 cells, Fluo-4 calcium, ACh EC80 antagonism; hits give low values. calcium response (max-min fluorescence) at 10 µM. 43% of 1,700 active. AID 677;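 active = calcium response below the same-plate mean of wells given acetylcholine alone at its 80%-effect dose, minus 3 SD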;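 note: raw fluorescence intensity difference in arbitrary instrument units and not normalized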
mGluR4 antag: selectivity test for M1 antagonists: human mGluR4 receptor | 0.9% of 1,700 active | CHO-mGluR4 calcium flux, Fluo-4 fluorescence, glutamate EC80; hits give low values | shares compounds with M1 antag | fluorescence response (max-min) at 10 µM | AID 678;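 active = fluorescence response below the plate's average for near-maximal glutamate wells, less 3 SD of those wells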;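 note: raw unnormalized fluorescence span taken in the window right after glutamate addition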
An asterisk follows results filed as active; ? = inconclusive; / = not tested or not shown.

SMILES	mHtt clearance	M1 antag	M1 ag	A340 absorber	NADH enzymes	Autofluor 339	M1 agonist conf	M4 agonist ctr	others
CCOC(=O)C1CCCN(C2CC(=O)N(c3cccc(C(F)(F)F)c3)C2=O)C1 (configuration not stated)	/	-3.3*	9*	0.99	8%	1.1	67*	-38	M1 antag conf=619;mGluR4 antag=238
CCn1c(N)c(C(=O)NCC2CCCO2)sc1=S (configuration not stated)	/	-0.083	6.7*	1.1	9%	1	-7.8	-3.5
CCOC(=O)C1CCCN(c2nc(C)nc3c2oc2ccccc23)C1 (configuration not stated)	20	0.57	1.8*	1.1	7%	1.2	-8.2	-29
O=C(Nc1ccccc1NC(=O)c1c(F)c(F)c(F)c(F)c1F)c1c(F)c(F)c(F)c(F)c1F	54	-1.6	2.9*	1.1	6%	1.1	-4.4	?
CCN1C(=S)SC(=O)C1=C1C=C(C)N(Cc2ccco2)C(C)=C1	/	0.17	27*	1.1	2%	1	135*	234*
COc1ccccc1N1CCN(Cc2ccc(OC)c(OC)c2OC)CC1	/	-6.3*	-2.6*	1.1	16%	1.1	-16	-36	M1 antag conf=601;mGluR4 antag=197
CSCC[C@H](NC(=O)c1nn(C)c(=O)c2ccccc12)c1nc2ccccc2[nH]1	16	/	/	/	/	/	/	/
COc1cc(CSc2nnnn2-c2ccc(C)cc2)cc(OC)c1OC	/	-2.5*	5.8*	1.1	3%	1.1	3.5	?
O=C(CCCn1c(=S)[nH]c2cc3c(cc2c1=O)OCO3)N1CCc2ccccc2C1	14	1.5	2.6	1.1	6%	1.1	/	/
CC1(C)CC2(CCO1)CNC(=O)O2 (configuration not stated)	3	-0.084	0.2	1	3%	1.1	/	/
O=C(Nc1ccc(N2CCOCC2)cc1)C1CCCN(S(=O)(=O)c2cccc(C(F)(F)F)c2)C1 (configuration not stated)	/	0.67	0.27	1	6%	1	/	/
CS(=O)(=O)Nc1ccc(N2CCCCC2)c(Cl)c1	-19	-0.032	0.39	1	8%	1.1	/	/
CC1(C)Cc2c(C#N)c(SCCOc3ccccc3)nc(N3CCOCC3)c2CO1	/	-0.33	4.1*	1	2%	1.1	-9.7	?
Cc1c(C(=O)NCCSCc2c(Cl)cccc2Cl)cccc1[N+](=O)[O-]	28	/	/	/	/	/	/	/
COC(=O)c1cc2ccsc2n1Cc1cc(=O)n2ccccc2n1	/	-7.4*	-1.8*	1.1	6%	1.3	-16	-47	M1 antag conf=28*;mGluR4 antag=201
COc1ccc2cc(CCNC(=O)c3c(-c4ccccc4Cl)noc3C)c(=O)[nH]c2c1	/	0.014	0.35	1.1	1%	1.3	/	/
CCOc1ccc(CC(=O)Nc2c(C(N)=O)oc3ccc(Br)cc23)cc1OCC	/	-0.33	3.1*	1.1	1%	1.1	-19	-24
CCC(C)c1ccc(O)c(NC(=O)c2ncn[nH]2)c1 (configuration not stated)	-25	0.78	12*	1.1	13%	1.1	-24*	-37
C=CCn1cc(C(=O)NCCCOC)c(=O)c2cc(S(=O)(=O)N(CC)CC)ccc21	/	0.52	-0.24	1	4%	1.2	/	/
CC(C)c1nnc(NC(=O)c2ccc(S(=O)(=O)N3CCOCC3)cc2)s1	/	-0.23	-3.1*	1.1	3%	1	?	?
CCOc1cc2[nH]c(=O)n(CCCCC(=O)N3CCCCCC3)c(=O)c2cc1OCC	/	-0.58	0.19	1	4%	1.9	/	/
Cc1cc(NC(=O)C2CCN(S(=O)(=O)c3cnc[nH]3)CC2)ccc1Br	/	-0.34	-0.43	0.98	8%	1.1	/	/
O=C1c2ccccc2NC(c2ccco2)N1O (configuration not stated)	-9	0.2	0.37	0.99	3%	1.1	/	/
Cc1nc2sccn2c1-c1csc(NCc2ccccc2)n1	11	-1.6	8.3*	1.1	5%	1.2	-10	?
N#Cc1nc(Cc2ccccc2)oc1NCc1cccnc1	27	2	-0.65	1	8%	1	/	/
SMILES	mHtt clearance	M1 antag	M1 ag	A340 absorber	NADH enzymes	Autofluor 339	M1 agonist conf	M4 agonist ctr	others
Cc1cc(NCCN2CCOCC2)n2ncc(-c3ccccc3)c2n1	/	0.0091	0.92	1.1	6%	1.6	/	/
CC(NC(=O)c1ccc(-c2cc(C(F)(F)F)ccc2Cl)o1)c1ccccc1 (configuration not stated)	7	/	/	/	/	/	/	/
Cc1ccc2cc(CN(C(=O)C3CCCO3)C3CCCCC3)c(=O)[nH]c2c1 (configuration not stated)	-8	0.057	-1.2	1.1	5%	1.3	/	/
N#CC(C(=O)NCCc1ccccc1)c1nc2ccccc2nc1N1CCCCC1 (configuration not stated)	/	-0.23	17*	1	6%	1.2	63*	121
O=C(c1cn(-c2ccccc2)nc1-c1ccc(Cl)s1)N1CCOCC1	-8	-0.25	7.7*	1	1%	1.1	-27	-26
COc1ccc(-c2cc(C(F)(F)F)nc(N3CCCCCC3)n2)cc1	6	0.23	4.6*	1.1	3%	1.7	-3.6	?
COc1cccc(C(c2nnnn2Cc2ccccc2)N2CCN(C(=O)c3ccco3)CC2)c1OC (configuration not stated)	47	-11*	-2.3*	0.97	4%	1.1	-13	-13	M1 antag conf=514;mGluR4 antag=184
COc1ccc(-n2c(Cc3cccn3C)nnc2SCC(=O)NCCc2ccccc2)cc1	11	-0.56	-1.2	1	3%	1.1	/	/
CCOC(=O)c1c(N)n(CCOC(=O)c2cccs2)c2nc3ccccc3nc12	-21	-1	9.8*	1.1	9%	3.7*	-2.5	-37
COc1ccccc1C(=O)Nc1c(C)n(C)n(-c2ccccc2)c1=O	26	-0.033	0.29	1	7%	1.1	/	/
Cc1c(NC(=O)c2c(F)c(F)c(F)c(F)c2F)c(=O)n(-c2ccccc2)n1C	/	-0.037	-1.1	1	6%	1.1	/	/
CCCc1nc(NCc2ccco2)c(C#N)c2c1COC(C)(C)C2	/	1	-0.97	1	5%	1.9	/	/
Nc1cc(C(=O)N2CCCC2)cc(C(=O)N2CCCC2)c1	-32	-0.54	-0.23	1	2%	1.4	/	/
